Screening results as filed in PubChem.
Rows were chosen to be rich in hits. Some 4.5% of all compounds tested hit in one or more screens of this group.
SKKanGAS inh: S. pyogenes SKKanGAS growth inhibitors in kanamycin, primary screen, streptokinase expression inhibitor project, SKKanGAS strain, BacTiter-Glo luminescence. 6 h. inhibition, % at 7.5 µM. 1.3% of 300,000 active. AID 1662, 2009;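 active = mean replicate score, as percent of positive control median, at least 50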;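 also: strain carries kanamycin resistance gene driven by streptokinase promoter and grows in 40 µg/ml kanamycin; loss of luminescence reflects streptokinase promoter inhibition or plain growth inhibition; 0% = median of DMSO wells and 100% = positive control at its reference dose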
TIM10 inh: growth inhibitors of isogenic TIM10 control yeast, primary screen, counter-screen for tim10-1 yeast inhibitor project, luminescence, uHTS | S. cerevisiae TIM10 strain growth, BacTiter-Glo luminescence, 24 h | inhibition, % at 10 µM | 1.4% of 330,000 active;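 active = inhibition of 40% or more at the single tested concentration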;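 also: wild-type TIM10 isogenic control strain grown at permissive 25 °C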
tim23-1 inh: growth inhibitors of tim23-1 mutant yeast, primary screen, luminescence, uHTS; AID 463212, 2010; S. cerevisiae tim23-1 growth, BacTiter-Glo luminescence, 24 h; inhibition, % at 20 µM; 1.3% of 330,000 active;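 active = growth inhibition of the mutant yeast at or above 50%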;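 also: temperature-sensitive mutant grown at 25 °C; plate controls were DMSO-treated mutant yeast for no effect and medium wells lacking yeast for full effect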
NALP3 yeast inh: NALP3 inflammasome inhibitors in reconstituted yeast, primary screen, luminescence, uHTS. 0.39% of 330,000 active. inhibition, % at 10 µM. AID 2825, 2010. Yeast reconstituted NLRP3/ASC/caspase-1, beta-gal luminescence, 24 h;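 active = inhibition of 50% or more; inactive = inhibition below 50%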;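 also: plate controls were induced DMSO wells for no effect and uninduced yeast grown without galactose for full effect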
PfHsp90 yeast 2: growth inhibition of PfHsp90-expressing yeast, primary screen, antimalarial PfHsp90 inhibitor project, S. cerevisiae, BacTiter-Glo luminescence, single point, set 2; inhibition, % at 9.4 µM; 0.32% of 310,000 active; BacTiter-Glo ATP, 48 h; yeast lacking PDR1 and PDR3 efflux regulators;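 active = every replicate shows inhibition above about 80%, whatever the replicate mean, limit read from the data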;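 also: 0% = DMSO neutral controls and 100% = 20 µM radicicol positive controls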
tim10-1 inh: growth inhibitors of tim10-1 mutant yeast, primary screen, luminescence, uHTS; 2.2% of 330,000 active; S. cerevisiae tim10-1 ts strain growth, BacTiter-Glo, 24 h; AID 463190, 2010; inhibition, % at 20 µM;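 active = inhibition of at least 40%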;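 also: mutant grown at 25 °C; 0% = DMSO wells with yeast and 100% = wells holding no yeast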
tim23-1 confirm: tim23-1 mutant yeast growth inhibitors, confirmation, luminescence, single concentration; shares compounds with tim23-1 inh; S. cerevisiae tim23-1 growth, BacTiter-Glo luminescence, 24 h; inhibition, % at 20 µM; 83% of 4,400 active;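 active = inhibition above about 39% in either of two replicate wells at 20 µM, limit read from the data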;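 also: temperature-sensitive tim23-1 mutant grown at 25 °C; 0% = DMSO wells with yeast and 100% = medium wells without yeast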
* marks the source's active call; other numbers are inactive results; · = no result given.

SMILES	SKKanGAS inh	TIM10 inh	tim23-1 inh	NALP3 yeast inh	PfHsp90 yeast 2	tim10-1 inh	tim23-1 confirm
O=C(Nc1cn(-c2ccccc2)nc1-c1cccs1)c1ccco1	-2	5	58*	1	-10	34	47*
Cc1ccc(S(=O)(=O)CNC(=S)c2cccc(C)c2)cc1	-12	23	25	5	-18	34	·
CC(=O)/C(=N/Nc1ccc([N+](=O)[O-])cc1)N1CCCc2ccccc21	9	32	18	13	5	4	·
CC(=O)Nc1ccc(C2=CC(=O)C[C@H](c3ccc(Cl)cc3)C2)cc1	·	16	51*	8	-24	19	42*
O=C(Nc1ccc(-c2nc3ccccc3[nH]2)cc1)C1CCCO1 (configuration not stated)	11	20	53*	9	62	22	41*
Cc1nc2ccc(NC(=O)Cc3ccsc3)cc2s1	2	-15	1	19	42	1	·
O=C(Nc1cccc(NC(=O)c2cccs2)c1)c1ccc(Br)o1	-2	3	61*	21	-10	16	72*
Cc1ccc(-c2nnc(N3CCC(C)CC3)c3ccccc23)cc1	10	14	53*	4	7	-25	69*
COCCn1c(SCC(=O)Nc2cccc(C)c2)nnc1C(C)C	-5	12	50*	-3	19	8	16
COc1ccc(Nc2nc(N)c([N+](=O)[O-])c(NC3CCCCC3)n2)cc1	32	23	62*	25	-101	39	52*
CCCCNC(=O)NNC(=O)COc1cc(C)cc(C)c1	-5	-7	10	3	-2	3	·
COC(=O)CC1COc2ccccc2N1S(=O)(=O)c1ccc(Br)cc1 (configuration not stated)	4	19	53*	-25	-28	18	36
Cc1nc(-c2ccc(NC(=O)C3CC3)cc2)cs1	0	18	54*	21	23	-7	40*
Cc1cccc(NC(=O)NNC(=O)c2cc(-c3ccccc3Cl)nc3ccccc23)c1	12	9	16	15	12	9	·
COc1ccc(S(=O)(=O)N2CCN(Cc3cccc(Cl)c3)CC2)cc1	-1	26	51*	24	16	26	53*
O=C(Nc1cc(Br)ccc1O)C1CC(c2c(F)cccc2Cl)=NO1 (configuration not stated)	11	24	38	-16	-34	21	·
Cc1cc(C)cc(NC(=S)N2CCN(S(C)(=O)=O)CC2)c1	-6	7	7	14	-5	-20	·
Cn1cccc1-c1nc2ccc(NC(=O)c3cccs3)cc2[nH]1	0	24	56*	11	-6	1	48*
O=C(COc1ccc2ccccc2c1Br)Nc1cccnc1	-10	21	52*	18	-17	30	22
O=C(C[C@H]1C/C=C\C[C@@H](Cc2ccc(F)cc2)C(=O)OC[C@@H](Cc2c[nH]c3ccccc23)NC1=O)NCCO	·	2	18	16	5	10	·
CCOc1ccccc1N1CCN(C(=O)c2ccccc2)CC1	2	9	17	4	·	26	·
O=C(O)c1cc(NC(=O)c2ccc(Cl)c([N+](=O)[O-])c2)cc(C(=O)O)c1	7	7	0	-8	6	-9	·
O=C(O)/C=C/c1cn(-c2ccccc2)nc1-c1ccc2c(c1)OCCO2	-5	-3	25	14	16	8	·
O=C(Cn1c(-c2ccccc2)noc1=O)Nc1ccc(N2CCCCCC2)cc1	8	29	51*	6	0	39	42*
O=C(NC(=S)NCc1ccccc1)c1ccc2c(c1)OCO2	-7	11	50*	6	-6	14	43*
SMILES	SKKanGAS inh	TIM10 inh	tim23-1 inh	NALP3 yeast inh	PfHsp90 yeast 2	tim10-1 inh	tim23-1 confirm
CN1C(=O)C(C)(C)c2cc(S(=O)(=O)N3CCCC(C(=O)NCc4ccc(Cl)cc4)C3)ccc21 (configuration not stated)	-4	1	6	-5	19	1	·
COc1ccc(CN2CCNC(=O)C2CC(=O)NC2CCCC2)c(C)c1C (configuration not stated)	0	-6	16	8	1	18	·
Cc1ccc(NC(=O)/C(C#N)=C(\N)C(Cl)(Cl)Cl)nc1	10	40	71*	5	-1	17	71*
COc1cc(/C=N/NC(=O)c2csc3c2CCCC3)cc(OC)c1O	-12	4	17	-9	8	11	·
Cc1cccc(C(=O)O/N=C(\N)c2ccc(Br)cc2)c1	-4	12	96*	13	25	7	51*
CC(=O)Nc1ccc2nc(-c3cccs3)[nH]c2c1	-1	-3	3	2	14	-11	·
O=C(NCc1ccccc1F)C(=O)NCC1CCCN1S(=O)(=O)c1ccccc1 (configuration not stated)	-5	4	13	10	-7	16	·
Cc1ccc(-c2cc(-c3ccccc3)nc(N(C)N)n2)cc1	68*	32	56*	20	24	35	53*
Cc1ccc(OCc2cc(C(=O)NC3CCCCC3)no2)cn1	-7	22	51*	45	-5	36	57*
COc1ccc(/C=C(\C#N)C(=O)N=CN(C)C)cc1	-9	8	14	-7	15	20	·
CC(C)C(=O)Nc1ncc(Cc2cccc(Cl)c2)s1	22	31	55*	23	-55	38	40*
CCOC(=O)CSc1nnc(-c2ccc(S(=O)(=O)N3CCC(C)CC3)cc2)o1	4	-3	20	3	8	30	·
CCc1cc2cccc(C)c2nc1SCC(=O)N1CCN(C(=O)c2ccco2)CC1	16	5	57*	18	-15	30	38*
O=C(N/N=C/c1cccc([N+](=O)[O-])c1)c1cccc2cc[nH]c12	-16	10	-1	15	6	3	·
C=Cc1cccc(NC(=O)c2ccc(NC(=O)c3ccco3)cc2)c1	23	-10	51*	37	6	-19	38*
N#CCc1ccc(OC(=O)c2cnccc2C(F)(F)F)cc1	1	5	1	15	36	6	·
CC(C)[C@H](NS(=O)(=O)c1ccccc1F)C(=O)NC1CCCCC1	·	9	8	0	19	-7	·
